Assay results from the supplement of paper PMC11732987, “Enantioselective OTUD7B fragment discovery through chemoproteomics screening and high-throughput optimisation” (Communications Chemistry, 2025).

Target: COPS5 (UniProt Q92905)
Assay: log2 ratio of Biotin-Ahx-Ub-VS probe labelling (fragment/DMSO); higher = less target engagement (more negative = stronger competition), active = hit call of the paper (q ≤ 0.05, log2 ratio ≤ -1)
Conditions: compound concentration: 200 uM; treatment time: 3 h
Protocol: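 Competitive ABPP in HEK293T cell lysate. Lysates were treated with each chloroacetamide fragment at 200 µM for 3 h, then with Biotin-Ahx-Ub-VS (0.5 µM, 1 h), NeutrAvidin-enriched and analysed by diaPASEF LC-MS/MS. Protein LFQ was median-normalised; average log2 ratio is fragment/DMSO from an unpaired t-test (n=3 treated, n=44 DMSO). Hits: q ≤ 0.05, log2 ratio ≤ -1, unique peptides ≥ 2.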

Sequence of COPS5 (Q92905 whole entry, looked up, the tested form may be a part): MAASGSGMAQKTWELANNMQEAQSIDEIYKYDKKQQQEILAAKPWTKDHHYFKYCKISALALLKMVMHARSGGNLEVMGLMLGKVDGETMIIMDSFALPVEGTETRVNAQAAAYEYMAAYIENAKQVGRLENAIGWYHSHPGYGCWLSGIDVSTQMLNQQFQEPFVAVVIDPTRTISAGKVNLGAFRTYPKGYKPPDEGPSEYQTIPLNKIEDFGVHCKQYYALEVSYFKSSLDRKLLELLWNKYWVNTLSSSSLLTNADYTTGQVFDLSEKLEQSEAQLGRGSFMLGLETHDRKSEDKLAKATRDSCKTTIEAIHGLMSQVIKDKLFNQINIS

log2 ratio of Biotin-Ahx-Ub-VS probe labelling, inactive:
O=C(CCl)N1CCOC2(CCC2)C1 0.247, CC(NC(=O)CCl)c1cnn(C2CC2)c1 (stereo not given) -0.244, Cc1nc(CN2CCN(C(=O)CCl)CC2)cs1 -0.305, Cc1ccc(N2CCC(NC(=O)CCl)C2=O)cc1 (stereo not given) -0.0995, O=C(CCl)Nc1ccc2c(c1)OC(F)(F)O2 -0.156, CCc1c[nH]c(CNC(=O)CCl)n1.Cl -0.182, O=C(CCl)Nc1cc(Cl)ccc1-n1cncn1 -0.332, O=C(CCl)N1CCCN(C(=O)c2ccc(Cl)cc2)CC1 0.0384, Cc1ccccc1OCC(=O)N1CCN(C(=O)CCl)CC1 0.104, CN(C)C(=O)c1ccc(NC(=O)CCl)cc1 0.125, Cl.Cn1nc2c(c1CNC(=O)CCl)CCCC2 -0.111, COc1ccc(-c2csc(NC(=O)CCl)n2)cc1 0.189, O=C(CCl)N1CCC(c2ccn[nH]2)C1 (stereo not given) 0.121, O=C(CCl)N1CCN2C(=O)CCC2C1 (stereo not given) 0.141, Cc1n[nH]c(=O)c2c(NC(=O)CCl)oc(C)c12 0.0565, O=C(CCl)N1CCC(c2noc3cc(F)ccc23)CC1 0.00234, Cl.O=C(CN1CCN(C(=O)CCl)CC1)Nc1ccc(F)cc1 0.0025, CC1CN(c2ccc(NC(=O)CCl)cc2)CC(C)O1 (stereo not given) 0.159, O=C(CCl)NCc1ccc(N2CCOCC2)c(F)c1 -0.0355, CC(c1ccccc1)N(C)C(=O)CCl (stereo not given) 0.082, Cc1nc(-c2cccc(NC(=O)CCl)c2)cs1 -0.0825, O=C(CCl)NC(Cn1ccccc1=O)c1ccccc1 (stereo not given) 0.168, O=C(CCl)NCCC1COCCO1 (stereo not given) -0.0816, O=C(CCl)N1CCc2sccc2C1 -0.455, O=C(CCl)NCc1ccc(Cl)cc1 -0.152, O=C(CCl)NC1CCCCNC1=O (stereo not given) 0.0739, O=C(CCl)Nc1ccc(Cl)c(F)c1 0.155, O=C(CCl)N1CCOC(c2cccc(F)c2)C1 (stereo not given) -0.0425, CNC(=O)C1(NC(=O)CCl)CCCCC1 0.00317, Cc1ccc(CNC(=O)CCl)nc1C.Cl 0.0421, O=C(CCl)N1CCC(O)(Cc2ccc(F)cc2)C1 (stereo not given) 0.0199, N#Cc1ccc(CNC(=O)CCl)cc1 0.228, O=C(CCl)N1c2ccccc2NC(=O)C12CCCC2 0.325, Cl.O=C(CCl)N1CC(c2ccc(Br)cn2)C1 -0.0867, O=C(CCl)N(C1CCCC1)C1CCS(=O)(=O)C1 (stereo not given) -0.0682, Cc1cccn2cc(CCNC(=O)CCl)nc12.Cl -0.284, Cl.O=C(CCl)NCCc1ncc(F)cc1F 0.213, Cc1ccn2cc(CNC(=O)CCl)nc2c1.Cl 0.326, O=C(CCl)NCCc1ccc(F)cc1 0.0919, Cc1ncc2c(n1)CCN(C(=O)CCl)C2 0.163
